# Screens: PubChem BioAssay, The Scripps Research Institute Molecular Screening Center
# Only some compounds are listed: those with a hit (about 3.4% of all), similar ones and a draw of the others.
# proKLK7 act: activators of human kallikrein-7 zymogen; P49862; purified proKLK7, EDANS-DABCYL substrate fluorescence; 100% is mature enzyme control, 0% vehicle; activation, % at 7 µM; 0.9% of 370,000 active; AID 652039;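 active = activation above the mean of all tested compounds plus 3 SD, computed per campaign excluding outliers beyond control limits, cut at about 13% in these data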
# PLC-gamma1 inh: PLC-gamma1 (human) inhibition, primary screen. P19174. purified PLC-gamma1, fluorogenic substrate, fluorescence. inhibition, % at 12.2 µM. 0.84% of 370,000 active
# HGIII-sPLA2 inh: Inhibits HGIII-sPLA2 liposome hydrolysis, primary screen; QFRET BODIPY PC-A2 liposome hydrolysis, fluorescence; inhibition, % at 12.2 µM; 0.56% of 370,000 active;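 active = inhibition above mean plus 3 SD of compounds lying within the high and low control bounds, cut at about 19% in these data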;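 note: 0% = median of test compound wells and 100% = no enzyme DMSO wells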
# PLC-beta3 inh: PLC-beta3 (human) inhibition, primary screen | Q01970 | Purified PLC-beta3, fluorogenic substrate, fluorescence | inhibition, % at 12.2 µM | 0.18% of 370,000 active | AID 720704; in the data active = inhibition above about 11%;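 note: 0% = median of compound wells on plate and 100% = full blocker control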
# Target sequence (Q01970 whole entry, looked up): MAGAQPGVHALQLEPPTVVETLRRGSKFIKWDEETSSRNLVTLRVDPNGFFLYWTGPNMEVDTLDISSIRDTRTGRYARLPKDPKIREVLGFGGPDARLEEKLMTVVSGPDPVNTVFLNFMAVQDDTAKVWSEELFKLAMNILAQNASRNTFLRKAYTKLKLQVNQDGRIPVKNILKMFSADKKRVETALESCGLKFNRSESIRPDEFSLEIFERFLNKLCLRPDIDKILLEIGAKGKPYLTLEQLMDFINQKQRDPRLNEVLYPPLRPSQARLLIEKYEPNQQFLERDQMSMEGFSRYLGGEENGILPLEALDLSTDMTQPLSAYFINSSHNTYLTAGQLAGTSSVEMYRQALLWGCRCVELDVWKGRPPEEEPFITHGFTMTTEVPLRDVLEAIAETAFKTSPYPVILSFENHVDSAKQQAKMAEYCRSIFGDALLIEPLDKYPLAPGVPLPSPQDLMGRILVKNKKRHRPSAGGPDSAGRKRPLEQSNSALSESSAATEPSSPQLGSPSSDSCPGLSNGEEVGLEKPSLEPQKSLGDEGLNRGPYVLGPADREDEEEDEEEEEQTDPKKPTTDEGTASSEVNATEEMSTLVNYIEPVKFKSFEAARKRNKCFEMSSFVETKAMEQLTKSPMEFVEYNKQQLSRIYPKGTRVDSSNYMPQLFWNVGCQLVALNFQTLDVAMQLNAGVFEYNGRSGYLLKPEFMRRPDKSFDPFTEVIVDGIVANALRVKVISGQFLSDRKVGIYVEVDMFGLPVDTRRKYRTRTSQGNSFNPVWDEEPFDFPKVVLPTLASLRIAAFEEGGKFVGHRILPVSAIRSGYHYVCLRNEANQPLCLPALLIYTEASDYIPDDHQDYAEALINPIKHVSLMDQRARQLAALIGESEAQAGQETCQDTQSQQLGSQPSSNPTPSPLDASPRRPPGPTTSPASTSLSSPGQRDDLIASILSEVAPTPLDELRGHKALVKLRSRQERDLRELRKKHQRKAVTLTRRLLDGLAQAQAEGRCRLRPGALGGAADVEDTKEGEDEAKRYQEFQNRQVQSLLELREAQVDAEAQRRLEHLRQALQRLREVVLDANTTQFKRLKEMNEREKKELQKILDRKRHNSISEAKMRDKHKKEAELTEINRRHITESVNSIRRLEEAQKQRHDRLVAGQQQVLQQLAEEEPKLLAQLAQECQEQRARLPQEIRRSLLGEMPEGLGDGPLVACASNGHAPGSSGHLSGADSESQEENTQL
# ADAM17 inh: ADAM17 inhibition, QFRET primary screen. 0.83% of 370,000 active. inhibition, % at 6.95 µM. recombinant ADAM17, EDANS/DABCYL FRET peptide cleavage. P78536. AID 720648;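 active = inhibition above the mean of compounds lying between control limits plus 3 SD, set per campaign, cut at about 8.5% in these data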;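 note: 0% = DMSO-only wells as the low control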
# ADAM10 inh: inhibitors of human ADAM10. O14672. recombinant ADAM10, EDANS/DABCYL FRET peptide cleavage, 3 h. inhibition, % at 7 µM. 0.62% of 370,000 active. AID 720582;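 active = inhibition above a per-campaign cutoff equal to the mean of compounds falling between control-based bounds plus 3 SD, cut at about 20% in these data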;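 note: 0% = DMSO wells while the 100% control is not disclosed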
# PLCg1 ctr: PLC-gamma1 inhibition, counter-screen for PLC-beta3 hits. shares compounds with PLC-gamma1 inh. purified PLC-gamma1, fluorogenic substrate, fluorescence. inhibition, % at 12.3 µM. 3.1% of 3,300 active
# PLCb3 confirm: confirmation of human PLC-beta3 inhibitors | shares compounds with PLC-gamma1 inh | purified PLC-beta3, fluorogenic substrate fluorescence | inhibition, % at 12.3 µM | 1% of 3,300 active; in the data active = inhibition above about 11%
# Active calls of the source: *; . = no result shown. Cut-off read from the data, not from the text of the source, unless noted: active = inhibition above about 9.5%; inactive = the rest.
SMILES,proKLK7 act,PLC-gamma1 inh,HGIII-sPLA2 inh,PLC-beta3 inh,ADAM17 inh,ADAM10 inh,PLCg1 ctr,PLCb3 confirm
CCOc1ccc(C2C=C(c3ccc(F)cc3)Nc3ncnn32)cc1 (centres undefined),-2,-153,-23,-183,-76,-350,.,.
Cc1ccc(CNC(=O)C2CSC3(C)CCC(=O)N23)cc1 (centres undefined),0,4,7,0,-5,-7,.,.
COC(=O)c1cc2c(c3c4ccccc4n(S(=O)(=O)c4ccc(C)cc4)c13)C(=O)N(Cc1ccccc1)C2,-2,-10,1,-15,-1,-3,.,.
COCCCNC(=O)CCc1nc(-c2ccccc2Cl)no1,-1,11*,4,8,3,4,-4,0
CC(=O)Nc1ccc(S(=O)(=O)N/N=C/c2ccc(C)s2)cc1,0,4,-2,12*,1,9,-4,1
Nc1ccc(C(=O)OCC(=O)NC(=O)c2ccccc2)cc1[N+](=O)[O-],0,3,1,-4,1,1,.,.
CN(C)c1ccc(O)c2c1CC1CC3[C@@H](N(C)C)C(=O)C(C(N)=O)=C(O)[C@]3(O)C(=O)C1=C2O (some centres undefined),1,17*,-8,1,-2,4,-3,-7
CC[C@]12c3[nH]c4ccc(OC)cc4c3CCN1C(=O)C(CC(=O)NCCc1ccccn1)C[C@@H]2C(=O)N1CCN(C(=O)C2CC2)CC1 (some centres undefined),-1,-4,13,-5,-2,-4,.,.
Cc1ccc(S(=O)(=O)/N=C(/Nc2ccc(O)c(C(=O)O)c2)c2ccccc2)cc1,0,0,-9,-12,-1,-2,.,.
O=C(CSc1nnc(CNC(=O)c2ccc(F)cc2)o1)NCC1CCCO1 (centres undefined),0,-1,7,-6,-4,-12,.,.
CCC(C(=O)NC1CCCC1)N(C(=O)c1snc(C(N)=O)c1N)c1ccc(C)cc1C (centres undefined),2,-33,-2,-56,-39,-90,.,.
CN(C(=O)c1cccc(NC(=O)Cc2ccc(NC(=O)C3CCCN(S(=O)(=O)c4cccc([N+](=O)[O-])c4)C3)cc2)c1)C1CCCC1 (centres undefined),0,1,-17,-3,5,18,.,.
COCCCNC(=O)c1ccc(CS(=O)(=O)Cc2cccc(C)c2)o1,0,1,3,2,-2,-3,.,.
Nc1nc(-c2ccccc2)c(-c2ccccc2)s1,0,-20,-4,-26,6,6,.,.
O=C(/C=C/c1cccc([N+](=O)[O-])c1)N1CC[C@@]2(O)CCCC[C@H]2C1,-1,10*,4,2,3,8,0,-2
O=C(C1CCCCC1)N1C[C@H](O)[C@@H](n2cc(C3CC3)nn2)C[C@@H]1c1ccccc1,0,0,9,1,-4,1,.,.
CCNC(=O)OCCC12CC3CC(CC(C3)C1)C2,0,0,1,4,1,9,.,.
COc1ccccc1NS(=O)(=O)c1ccc(NN=C2CCCCC2)c([N+](=O)[O-])c1,1,11*,-8,7,8,16,5,6
O=C(Nc1cccc(Br)c1)OC1CC2CC1[C@H]1CCCCN1[C@H]2Cc1ccccc1 (some centres undefined),-1,0,-3,-2,1,2,.,.
Cc1cc(C(=O)N2CCN(c3ccc([N+](=O)[O-])cc3)CC2)no1,0,9.5*,0,9,8,11,-4,-3
O=C(CN1CCN(Cc2ccc(Cl)cc2)C1=O)NCCCN1CCN(c2ccc(F)cc2)CC1,0,0,-10,3,-4,-1,.,.
CCOc1ccc(NC(=O)c2cccc(NC3=NC4CS(=O)(=O)CC4S3)c2)cc1 (centres undefined),0,9.9*,5,4,5,8,6,2
CCC(=O)NC(=S)NNC(=O)c1ccccc1[N+](=O)[O-],0,-2,-4,-5,-2,-2,.,.
Cn1c(SCC(=O)NC2(C#N)CCCCC2)nnc1-c1cccnc1,0,12*,4,-1,-1,0,-8,-5
CC1CN(C(=O)COC(=O)c2ccccc2O)CC(C)O1 (centres undefined),1,0,1,-3,-1,2,.,.
